Source: PubChem BioAssay (National Center for Advancing Translational Sciences (NCATS))
Compounds with a hit are over-represented: about 2.4% of the library has one in this group of screens.
POLK inh – inhibitors of human DNA polymerase kappa | Q9UBT6 | purified Pol kappa, fluorescent DNA synthesis assay, 10 min | Potency, µM (highest dose often 107 µM), without a hit: top-dose activity, negative = inhibition, usual class: inhibitors | 400,000 tested, 0.53% active; note: % is set by controls: 0 for no effect and ±100 for the full control effect
Target sequence (Q9UBT6 whole entry, looked up): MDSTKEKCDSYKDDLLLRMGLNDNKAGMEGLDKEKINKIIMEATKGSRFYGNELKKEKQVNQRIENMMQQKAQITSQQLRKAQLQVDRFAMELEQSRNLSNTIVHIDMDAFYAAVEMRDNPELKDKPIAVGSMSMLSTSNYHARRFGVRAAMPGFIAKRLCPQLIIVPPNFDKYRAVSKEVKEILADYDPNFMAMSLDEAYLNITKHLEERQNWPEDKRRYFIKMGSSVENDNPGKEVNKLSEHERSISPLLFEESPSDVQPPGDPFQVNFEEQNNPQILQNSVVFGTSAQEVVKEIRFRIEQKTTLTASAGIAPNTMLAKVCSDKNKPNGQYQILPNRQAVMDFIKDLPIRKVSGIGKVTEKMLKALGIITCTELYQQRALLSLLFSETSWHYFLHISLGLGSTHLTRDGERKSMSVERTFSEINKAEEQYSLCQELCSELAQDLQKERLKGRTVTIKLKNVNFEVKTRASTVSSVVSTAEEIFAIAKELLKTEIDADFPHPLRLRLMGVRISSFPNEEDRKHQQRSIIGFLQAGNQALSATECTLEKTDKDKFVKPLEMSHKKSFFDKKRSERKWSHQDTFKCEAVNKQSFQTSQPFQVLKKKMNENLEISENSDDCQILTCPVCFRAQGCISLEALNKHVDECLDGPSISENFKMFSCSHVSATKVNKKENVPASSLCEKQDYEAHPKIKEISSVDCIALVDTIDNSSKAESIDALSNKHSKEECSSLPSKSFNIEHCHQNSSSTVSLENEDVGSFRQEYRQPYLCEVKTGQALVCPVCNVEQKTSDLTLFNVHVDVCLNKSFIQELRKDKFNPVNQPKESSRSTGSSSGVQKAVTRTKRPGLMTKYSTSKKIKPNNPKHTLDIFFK
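Here, compound and 10 nM enzyme are combined for 15 min at room temperature; adding 50 nM substrate (final) starts DNA synthesis, tracked by fluorescence at 0 and 10 min against buffer-only wells.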
Pol beta inh – DNA polymerase beta (human) inhibition. P06746. AID 485314. Potency, µM (highest dose often 114 µM), inactives show at the highest dose activity change, negative = inhibition, actives largely listed as inhibitors. 340,000 tested, 1.3% active. Pol beta primer extension/strand displacement, fluorescence kinetic; note: % is set by controls: 0 for no effect and ±100 for the full control effect
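Kinetic readout of DNA synthesis with strand displacement by Pol beta. Compound and 10 nM enzyme sit 15 min at room temperature; 50 nM substrate starts the reaction, read immediately and at 10 min.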
FEN1 inhibitor – blocks human flap endonuclease 1. P39748. Potency, µM (titrated, usually from 114 µM), inactives show at the highest dose activity change, negative = inhibition, usual class: inhibitors. 390,000 tested, 0.35% active. Recombinant FEN1 flap cleavage, fluorescence, 15 min; note: % is set by controls: 0 for no effect and ±100 for the full control effect; nearly all actives have a fitted effect of over 65% in size
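Steps: FEN1 (10 nM) dispensed; compound added by pin tool; 15 min at room temperature; substrate added to 50 nM final; reads at 0 min and 15 min; data normalized and fitted (four-parameter Hill).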
WRN helicase inh-1 – blocks human WRN helicase. Potency, µM (highest dose often 114 µM), without a hit: at the highest dose activity change, negative = inhibition, actives largely listed as inhibitors. 360,000 tested, 0.46% active. WRN helicase unwinding, fluorescent forked duplex, kinetic; note: % is set by controls: 0 for no effect and ±100 for the full control effect; nearly all actives have a fitted effect of over 55% in size
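Kinetic red-fluorescence monitoring (525/598 nm) tracks WRN helicase activity after 100 nM fluorophore-quencher forked duplex and 2 mM ATP are added to 20 nM enzyme pretreated 15 min at room temperature with compound.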
POLI inh – DNA polymerase iota (human) inhibition | Q9UNA4 | Pol iota fluorescent replication assay, 10 min | Potency, µM (titrated, usually from 115 µM), without a hit: top-dose activity, negative = inhibition, usual class: inhibitors | 390,000 tested, 1% active
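Pol iota at 10 nM preincubated 15 min with compounds at room temperature; reaction started with fluorescent substrate, 50 nM final. Fluorescence read kinetically at 0 and 10 min; buffer-only wells as negative control.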
POLH inh – blocks human DNA polymerase eta activity | Potency, µM (highest dose often 114 µM), inactives show at the top dose activity change, negative = inhibition, most hits filed as inhibitors | Q9Y253 | AID 588591 | recombinant Pol eta, fluorescent DNA replication assay | 390,000 tested, 1.2% active; note: % is set by controls: 0 for no effect and ±100 for the full control effect
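Pol eta at 10 nM preincubated with compounds 15 min at room temperature; reaction started with fluorescent substrate (50 nM final) and read kinetically at 0 and 10 min.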
WRN helicase inh-2 – confirmation of human WRN helicase inhibitors; WRN helicase DNA unwinding, fluorescence kinetic; 610 tested, 63% active; shares compounds with WRN helicase inh-1; Potency, µM (highest dose often 57.1 µM), inactives show at the top dose activity, negative = inhibition, most hits filed as inhibitors; note: nearly all actives have a fitted effect of over 65% in size
TO DNA binding – DNA binding via thiazole orange displacement. 610 tested, 10% active. thiazole orange DNA binding displacement, fluorescence. AID 720499. shares compounds with WRN helicase inh-1. Potency, µM (titrated, usually from 57.1 µM), inactives show top-dose activity change, negative = inhibition, actives largely listed as inhibitors;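 note: drop in dye fluorescence marks compound binding to DNA; % is set by controls: 0 for no effect and ±100 for the full control effect; nearly all actives have a fitted effect of over 60% in size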
BLM counter – BLM helicase inhibition, WRN selectivity check; shares compounds with WRN helicase inh-1; Recombinant BLM helicase DNA unwinding, red fluorescence; Potency, µM (doses to about 57.1 µM), for inactives: top-dose activity change, negative = inhibition, actives largely listed as inhibitors; 610 tested, 60% active; note: nearly all actives have a fitted effect of over 60% in size
Active calls of the source: *; u = inconclusive; x = no result given; [ ] = remark or other dose. Calls come from the whole dose curve; as a rule, active = well fitted curve in the direction sought with a large enough effect; inconclusive = small, poorly fitted or top-dose-only effect, or another doubt; inactive = no such curve, though single readings can be large; an effect the other way counts as inactive or inconclusive. Potency is the fitted concentration of half-maximal effect.

SMILES	POLK inh	Pol beta inh	FEN1 inhibitor	WRN helicase inh-1	POLI inh	POLH inh	WRN helicase inh-2	TO DNA binding	BLM counter
CN(C)c1ccc(C=Cc2nccc3ccccc23)cc1	x	x	x	79µM*	x	x	u	221%	u
CCCCNC(C(=O)Nc1ccc([N+](=O)[O-])cc1Br)c1ccccc1 (centres undefined)	-7%	5%	3%	u	u	-21%	1%	-8%	-11%
Cc1[nH]c2ccccc2c1/C=C/c1ccnc2ccccc12	6%	x	u	x	25%	x	x	x	x
CN(c1ccc(C(=O)NCc2ccco2)cc1)S(C)(=O)=O	-21%	0%	5%	2%	10%	11%	x	x	x
CC(C)Cc1ccc(C(C)/C=C2/CCC(CN3CCCCC3)C2=O)cc1 (centres undefined)	-13%	x	-20%	35µM*	u	22µM*	-27%	-6%	u
CC(=O)N(C1=C(Cl)C(=O)c2ccccc2C1=O)C1CCCCC1	-13%	7%	u	14µM*	u	-10%	-27%	-16%	u
COc1ccc(/C=C2\C(=O)ON=C2c2ccccc2)cc1	-5%	-2%	-10%	32µM*	u	10%	-23%	-4%	-25%
CC(=O)Nc1ccc(N=Cc2c(O)c3ccccc3oc2=O)cc1	2%	3%	-12%	2%	-31%	8%	x	x	x
CC1=C(SCc2ccccc2)C(=O)c2ccccc2C1=O	-11%	x	u	u	3.2µM*	32µM*	u	u	24µM*
CN(C)c1ccc(/C=c2\[nH]c(=O)/c(=C\c3ccc(N(C)C)cc3)[nH]c2=O)cc1	-14%	x	-1%	x	u	x	x	x	x
O=S(=O)(c1ccc2ccccc2c1)N1CCCCCC1	4%	-27%	-6%	3%[57.1 µM]	90%	-8%	x	x	x
COc1ccccc1N1CCN(C(=O)/C=C/c2ccco2)CC1	-24%	-1%	12%	-20%[57.1 µM]	-16%	u	x	x	x
Cc1nc2c3ccccc3nc(NNC(=O)CCC(=O)O)n2n1	12%	51%	6%	x	-4%	-1%	x	x	x
COc1ccccc1N(CC(=O)N1CCC(C)CC1)S(=O)(=O)c1ccc(C)cc1	7%	15%	-4%	x	22%	-12%	x	x	x
CCOC(=O)c1nn(-c2ccccc2C)c(=O)c2c(N)scc12	-9%	-26%	-4%	u	u	-4%	u	35%	u
Cc1ccc(N=Cc2cc(Cc3ccccc3Cl)cc([N+](=O)[O-])c2O)c(O)c1	-81%	16µM*	-32%	28µM*	u	50µM*	24µM*	u	22µM*
COC(=O)c1sccc1S(=O)(=O)N(CC(=O)Nc1cc(F)ccc1F)c1ccc(C)c(C)c1	25%	6%	-3%	x	-2%	-9%	x	x	x
O=C(Cc1ccc(S(=O)(=O)N2CCOCC2)s1)Nc1ccc2c(c1)CCC2	-10%	-2%	-9%	-7%	2%	u	x	x	x
CSC1=NSC2=NC(=O)/C(=C\c3ccc(OC(=O)c4ccco4)cc3)C(=N)N12	-31%	-29%	-3%	u	u	u	x	x	x
O=C(Nc1cc(S(=O)(=O)N2CCOCC2)ccc1O)c1ccc(S(=O)(=O)N2CCCCC2)cc1	1%	x	16%	4%	5%	-9%	x	x	x
COc1ccc(OC)c2nc3c(C(=O)NCCN(C)C)cccc3nc12	u	x	14µM*	13µM*	u	u	14µM*	11µM*	22µM*
O=C(NCc1ccc(F)cc1)C(=O)NCC(c1ccc2c(c1)OCO2)N1CCOCC1 (centres undefined)	-6%[60.1 µM]	2%	21%	x	-13%	13%	x	x	x
N#CCC(=O)Nc1ccc(C(=O)OCC(=O)NNC(=O)c2ccc(Cl)cc2)cc1	-12%	x	u	u	u	u	u	30µM*	u
CCOc1ccc(/C=C/C(=O)Nc2sc3c(c2C(=O)OC)C(C(=O)OC)CC3)cc1 (centres undefined)	-8%	35%	u	x	u	50µM*	-13%	-7%	u
Cc1cc2nc3c(=O)[nH]c(=O)nc-3n(CC(O)C(O)C(O)COP(=O)(O)O)c2cc1C (centres undefined)	-13%[60.1 µM]	x	x	x	x	x	x	x	x
SMILES	POLK inh	Pol beta inh	FEN1 inhibitor	WRN helicase inh-1	POLI inh	POLH inh	WRN helicase inh-2	TO DNA binding	BLM counter
CC(C)NC(=O)CCn1c(SCc2c(F)cccc2Cl)nc2c(sc3ccccc32)c1=O	-6%	-29%	-2%	x	21%	-4%	x	x	x
COc1ccc([N+](=O)[O-])c(S(=O)(=O)c2ccc(Cl)cc2)n1	5%	-23%	-20%	16µM*	u	-8%	u	-5%	-16%
C=CCN1C(=O)/C(=C/c2ccsc2)SC1=S	-17%	12%	14%	-2%	1%	1%	x	x	x
COCCn1c(=O)sc2ccccc2c1=O	-8%	6%	1%	u	89%	-2%	6%	-4%	-11%
CCc1nnc(NS(=O)(=O)c2ccc(N/C=C\C(=O)c3cccc4ccccc34)cc2)s1	-7%	-18%	-9%	27µM*	-15%	45µM*	24µM*	-21%	27µM*
Cc1ccc(NC(=O)N/C=C/c2ccco2)cc1	50µM*	22µM*	-15%	u	20µM*	50µM*	-23%	-28%	14µM*
COc1ccc(-c2nc3c(c(SCC(=O)N4CCOCC4)n2)Cc2c(CO)cnc(C)c2O3)cc1	-8%	16%	11%	-1%	4%	-2%	x	x	x
COc1cccc(CNC(=O)CN2C(=O)COc3ccc(S(=O)(=O)Nc4ccccc4)cc32)c1	3%	-2%	-13%	x	-24%	-1%	x	x	x
Cc1ccnc(N2C(=O)c3ccccc3C2Nc2cccc(C)c2C)c1 (centres undefined)	3%	-13%	-16%	2%	1%	-17%	x	x	x
CCCc1cc(CN2CCOCC2)c(O)c(CN2CCOCC2)c1O	-15%	x	1%	18µM*	-14%	-13%	-13%	-3%	-25%
